Assay outcomes deposited in PubChem by Broad Institute.
Compounds with a hit are over-represented: about 6.7% of the library has one in this group of screens.
Tcruzi prolif: blocks T. cruzi growth in NIH3T3 culture; inhibition, % at 8.34 µM; actives 5.9% (n = 77,000); T. cruzi beta-gal in NIH3T3, GalScreen luminescence, 90 h;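 active = mean inhibition above about 93%, with at least 55% of replicates each passing it, limit read from the data, passing the limit was not always enough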
Pf Dd2 inh: P. falciparum Dd2 growth inhibition | SYBR Green, 72 h; hits give low values | activity change, % at 10 µM | actives 2.3% (n = 94,000) | AID 1159554; in the data active = activity change below about -80%
C diff growth: blocks growth of Clostridium difficile | AID 1259249 | actives 0.25% (n = 86,000) | Clostridium difficile clinical isolate growth, OD600, 24 h; hits give low values | growth activity, negative = inhibition, % at 16 µg/mL (by protocol);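 active = mean growth activity at or below -80% and every replicate also at or below -80%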;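 also: 0% = DMSO wells and -100% = levofloxacin 16 µg/mL wells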
Active calls of the source: *; . = not tested or not shown.

SMILES	Tcruzi prolif	Pf Dd2 inh	C diff growth
COc1ccc(-c2ccc([C@@H]3[C@@H](CO)N4C(=O)CN(C(=O)C5CCCC5)C[C@@H]34)cc2)cc1	.	-85.6*	-9.1
C[C@@H]1CCCCO[C@H](CN(C)C)[C@H](C)CN([C@@H](C)CO)C(=O)c2cc(NC(=O)Nc3ccccc3)ccc2O1	6.5	-0.5	-0.9
CCC(=O)N1CCC2(CC1)CN(Cc1ccc(Cl)cc1)[C@H](CO)c1[nH]c3cc(OC)ccc3c12	.	-88.1*	9.0
CCS(=O)(=O)N1[C@H](CO)[C@H](c2ccc(C#Cc3ccccc3F)cc2)[C@@H]1C#N	87.4	-79.3	11.4
O=C(C[C@H]1C[C@@H]2c3cc(NC(=O)NC4CCCCC4)ccc3O[C@@H]2[C@H](CO)O1)NCc1ccccc1	65.9	-18.3	.
C[C@@H]1CN([C@@H](C)CO)S(=O)(=O)c2ccc(C#CCN(C)C)cc2O[C@@H]1CN(C)C(=O)c1ccccc1F	-2.8	-12.5	-2.6
COc1ccc(NC(=O)Nc2ccc3c(c2)C(=O)N([C@@H](C)CO)C[C@H](C)[C@H](CN(C)C(=O)Nc2ccc4c(c2)OCO4)OCCCC[C@@H](C)O3)cc1	43.8	-82.4*	9.0
COCC#Cc1ccc([C@H]2[C@H](CO)N3C(=O)CN(C(=O)C4CCCC4)C[C@@H]23)cc1	.	-2.2	7.1
C[C@@H]1CN([C@@H](C)CO)C(=O)c2cc(NC(=O)C3CCCCC3)ccc2O[C@@H](C)CCCCO[C@@H]1CN(C)S(=O)(=O)c1ccc(F)cc1	36.3	-81.8*	-1.4
C[C@H]1CN([C@@H](C)CO)S(=O)(=O)c2ccc(Br)cc2O[C@H]1CN(C)Cc1ccccc1F	.	-3.8	0.4
O=C(C1CCOCC1)N1C[C@@H]2[C@H](c3ccccc31)[C@H](CO)N2Cc1ccccc1	9.5	8.1	5.5
C/C=C/c1ccc2c(c1)[C@H]1[C@H](CCN1S(=O)(=O)c1ccccc1)[C@H](CO)N2	81.2	-5.9	4.9
O=C(C[C@H]1CC[C@H]2[C@@H](COC[C@@H](O)CN2C(=O)c2ccccn2)O1)N1CCN(c2ccccc2)CC1	-19.5	9.0	.
C[C@H]1CCCCO[C@H](CN(C)CC2CC2)[C@@H](C)CN([C@@H](C)CO)C(=O)c2cc(NC(=O)Nc3ccccc3)ccc2O1	65.5	-73.0	0.2
O=S(=O)(N[C@@H]1CC[C@H](CCn2cc(C3(O)CCCC3)nn2)O[C@H]1CO)c1ccccc1	4.6	-9.2	5.5
COc1ccc(NC(=O)N(C)C[C@H]2OCCCC[C@@H](C)Oc3ccc(NC(=O)Nc4cccc5ccccc45)cc3C(=O)N([C@H](C)CO)C[C@@H]2C)cc1	-11.5	-77.9	6.0
C[C@H]1CN([C@@H](C)CO)C(=O)c2cc(NC(=O)Nc3ccccc3)ccc2O[C@H]1CN(C)Cc1ccc(-c2ccccc2)cc1	76.9	11.0	2.2
COc1ccc2c3c([nH]c2c1)[C@@H](CO)N(C(=O)CN(C)C)CC31CN(Cc2ccccc2)C1	.	-54.7	1.9
O=C(c1ccncc1)N1CCCCN2[C@H](C1)[C@@H](c1ccc(-c3ccccc3)cc1)[C@@H]2CO	9.5	36.2	-3.6
CCN1[C@@H]2c3cccc(=O)n3C[C@@H]2[C@@H](CO)[C@@H]1C(=O)N1CCc2ccccc2C1	13.6	-1.0	1.4
CO[C@H]1CN(C)C(=O)c2cc(NC(=O)NC(C)C)ccc2OC[C@@H](C)N(Cc2ccccn2)C[C@@H]1C	-11.6	16.7	.
COc1ccc(C#Cc2ccc3c(c2)O[C@@H](CN(C)C(=O)Nc2cccc(OC)c2)[C@H](C)CN([C@@H](C)CO)S3(=O)=O)cc1	61.0	-88.2*	.
C[C@@H]1CCCCO[C@H](CN(C)Cc2ccncc2)[C@@H](C)CN([C@@H](C)CO)C(=O)c2cc(NC(=O)Nc3ccc(F)cc3)ccc2O1	28.4	-24.0	.
COc1cccc(NC(=O)N(C)C[C@H]2Oc3cc(C#CC4(O)CCCC4)ccc3S(=O)(=O)N([C@H](C)CO)C[C@@H]2C)c1	.	-12.7	1.0
COc1ccc(S(=O)(=O)Nc2ccc3c(c2)C(=O)N([C@H](C)CO)C[C@@H](C)[C@H](CN(C)Cc2ccc(Cl)c(Cl)c2)OCCCC[C@H](C)O3)cc1	11.8	-84.3*	.
COc1ccc(S(=O)(=O)N(C)C[C@H]2OCCCC[C@H](C)Oc3ccc(NS(=O)(=O)c4ccccc4)cc3C(=O)N([C@@H](C)CO)C[C@@H]2C)cc1	93.4	.	-2.6
COc1ccc(CN2C[C@@H](C)[C@H](OC)CN(C)C(=O)c3ccc(NC(=O)c4nc5ccccc5s4)cc3OC[C@H]2C)cc1	91.4	-87.8*	9.5
